Structures are written as SMILES. Among all 340,000 compounds or so, about 3,300 (0.97%) were called active. About 9% were inconclusive and are not listed. Calls follow the shape of the dose curve; as a rule, active = well fitted inhibition curve with a large enough effect; inconclusive = small, poorly fitted or top-dose-only effect, or effect the other way; inactive = flat fitted curve, though single readings scatter. The list shows a part of the results.
Potency is read from the fitted curve at half-maximal effect.

A short description of the experiment: qHTS Assay for Modulators of miRNAs and/or Inhibitors of miR-21. Also: nearly all actives have a fitted effect of over 55% in size. The conditions noted are these: HeLa miR-21-FLuc reporter, luciferase luminescence, 48 h; actives lower the signal. The method in brief: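 HeLa cells endogenously expressing miR-21, stably carrying CMV-driven firefly luciferase with a downstream miR-21 binding site, 2000 cells/well. Titrations up to approximately 40 uM, 48 hours; luciferase luminescence read.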
(In general: Quantitative high-throughput screening tests each substance at several concentrations.)
As to `O=C(Nc1ccccc1)c1cc(-c2ccccc2Cl)no1`, the Potency is 7.36 µM (active).

Turning to `Cc1cccc(-c2noc(-c3cc(C(C)C)[nH]n3)n2)c1`, the Potency was 0.464 µM (active). For the compound `O=C(OCc1nc2ccccc2s1)c1ccco1`, the Potency was 7.36 µM (active). With `CN(C)C(=O)c1ccc(-c2cc(C(F)(F)F)nn2C)s1`, the Potency is 6.56 µM (active). The value for `CCOC(=O)c1c(N)sc(C(=O)OCCOC)c1C` was 18.5 µM (active); that for `O=C(NCCc1ccccc1)Nc1ccc(Cl)cc1` was 1.65 µM (active); that for `Cc1ccc(-c2nc(C#N)c(NCc3ccco3)o2)cc1` was 4.14 µM (active).

With `Cc1cccc(C)c1NC(=O)c1c[nH]c2ccccc12`, the Potency is 3.69 µM (active).

Take `COc1cccc(C2(O)CC(C(F)(F)F)=NN2C(=O)c2ccccn2)c1` (configuration not stated): the Potency is 13.1 µM (active). The value for `COc1cc(Cl)cc(/C=C/c2ccc3ccccc3n2)c1OC(C)=O` was 0.414 µM (active); that for `CCSc1nnc2ccc(-c3ccc(OC)c(OC)c3)nn12` was 14.7 µM (active). Consider `Cc1ccc(C(=O)CCC2CCCCC2=O)cc1` (configuration not stated), for which the Potency was 14.7 µM (active). `CCOC(=O)c1c(C)[nH]c(N=Nc2ccccc2)c1C`: the Potency was 7.36 µM (active). In the case of `CC(C)C(=O)Nc1ccc(NC(=O)c2cc3ccccc3o2)cc1` it was 11.2 µM (active). The value for `Fc1ccc(-c2nc(-c3cnccn3)no2)c(Cl)c1` was 0.464 µM (active). Turning to `CC(C)(C)OC(=O)N/N=C\C=C\c1ccc2c(c1)OCO2`, the Potency is 3.69 µM (active). In the case of `COc1ccc2oc(-c3ccc(C)c(NC(=O)c4ccc5c(c4)OCCO5)c3)nc2c1` it was 8.26 µM (active); in that of `COc1cccc(/C=C(/CC(=O)Nc2ccc(N3CCOCC3)cc2)c2nc3ccccc3s2)c1`, 16.5 µM (active); in that of `CC(C)OC(=O)c1ccc2nc3ccccc3nc2c1`, 0.656 µM (active). In the case of `Cc1cccc(C)c1Nc1nnc(SCc2nc3ccccc3s2)s1` it was 4.65 µM (active); in that of `COc1ccc(NC(=O)CSc2nc(SC)ns2)cc1`, 6.56 µM (active); in that of `c1csc(CSc2nnc3sc4ccccc4n23)c1`, 8.26 µM (active). With `COc1ccc(-c2nnc(SCC(=O)c3ccc[nH]3)n2-c2ccccc2)cc1`, the Potency was 13.1 µM (active). In the case of `Cc1nc(-c2noc(-c3ccccc3Cl)n2)c(C(F)(F)F)o1` it was 11.7 µM (active); in that of `O=C(c1ccc(F)cc1)c1ccc(N2CCCCC2)cc1`, 4.65 µM (active).

For `COc1ccc(-c2cc3nc(C)cc(C)n3n2)cc1`, the Potency is 3.29 µM (active). Take `COc1ccc(C(=O)/C=C/c2ccc(OC)cc2OC)c(O)c1`: the Potency was 6.56 µM (active).

Consider `CC(=O)c1cnc(Nc2cccc(C)c2)s1`, for which the Potency is 2.93 µM (active). The value for `CN(CCC#N)C(=O)c1cc2c(s1)-c1ccccc1SC2` was 4.14 µM (active).

`COc1cccc(-n2cnc3sc(C)c(C)c3c2=O)c1`: the Potency is 11.7 µM (active). As for `CC(C)c1ccc(CNc2nc(-c3ccco3)nn2C(=O)c2ccc([N+](=O)[O-])cc2)cc1`, the Potency was 2.07 µM (active). In the case of `Cc1nn(Cc2ccccc2)c(Cl)c1C(=O)NCCc1ccccc1` it was 2.33 µM (active); in that of `C/C(=N\Nc1ccc(C)c(Cl)c1)c1cccnc1`, 13.1 µM (active). As to `N=C1C(c2nc3ccccc3[nH]2)=C(O)CN1c1ccc(F)cc1`, the Potency is 14.7 µM (active). In the case of `O=C(Nc1ccn(-c2ccccc2)n1)c1ccccc1Br` it was 13.1 µM (active); in that of `COc1ccc(-c2nc(C#N)c(NC(C)C)o2)cc1`, 6.56 µM (active); in that of `COc1cccc2cc(-c3ccccc3)c(=O)oc12`, 1.65 µM (active). As to `COc1cccc(NC(=O)c2c(-c3ccc(C)cc3)nnc3ccccc23)c1`, the Potency was 4.65 µM (active).

Consider `Cc1ccc(Nc2nc(N)c([N+](=O)[O-])c(NCc3ccco3)n2)cc1`, for which the Potency was 18.5 µM (active). Turning to `Cc1cc(Cl)c2oc(C(=O)NCCC3CCCCO3)c(C)c2c1` (configuration not stated), the Potency was 14.7 µM (active). For the compound `CC(C)CC(=O)Nc1ccc2nn(-c3ccccc3)nc2c1`, the Potency was 0.656 µM (active). In the case of `CC(=O)Nc1ccc(-c2nc3ccc(NC(C)=O)cc3o2)cc1` it was 3.69 µM (active). For the compound `Cc1ccnc(NC(=O)c2cc3ccccc3oc2=O)c1`, the Potency was 0.414 µM (active).

Regarding `Cc1ccc2nc(/C(C#N)=C/c3ccc(-c4ccc(C(=O)OC(C)C)cc4)o3)[nH]c2c1`, the Potency was 4.14 µM (active). In the case of `CC(C)n1c(/C=C/c2ccccc2)nc2ccccc21` it was 6.56 µM (active); in that of `COc1cc(SC)ccc1C(=O)Nc1ccc2c(c1)CCC2`, 1.31 µM (active). The value for `Cn1c(C2=C(O)CN(Cc3ccccc3)C2=N)nc2ccccc21` was 14.7 µM (active). Regarding `CCN(CC)C(=O)c1cc(-c2ccc(Cl)cc2)on1`, the Potency is 4.65 µM (active). In the case of `COc1cccc(/C=N/NC(=O)NC2CCCCC2)c1O` it was 4.14 µM (active).

With `Cc1c2ccccc2nc2c(F)c(NC(C)C)c(F)c(F)c12`, the Potency was 16.5 µM (active). In the case of `C=CCc1c(C)nc2c(-c3ccccc3)cnn2c1N1CCOCC1` it was 1.65 µM (active). The value for `Cc1ccc(/C(N)=N/OC(=O)c2ccc3c(c2)OCO3)cc1` was 0.464 µM (active); that for `Cc1cn2c(=O)cc(COC(=O)c3cccc(NC(=O)COc4ccccc4Cl)c3)nc2s1` was 0.329 µM (active). As for `C#CCNC(=O)/C=C/c1ccc(C)cc1`, the Potency is 8.26 µM (active). The value for `Cc1[nH]c2ccccc2c1N=Nc1cccc(C(=O)O)c1` was 1.85 µM (active); that for `Oc1c(/C=N/c2ccccn2)sc2ccccc12` was 2.07 µM (active); that for `O=C(O)C(=O)/C(=C\c1ccsc1)c1ccc2ccccc2n1` was 1.47 µM (active). In the case of `Cc1ccc(NC(=O)c2ccc(=O)[nH]n2)cc1C` it was 6.56 µM (active). On to `CC1CN(C(=O)N2CCC(C(=O)NCc3cccs3)CC2)c2ccccc2O1` (configuration not stated), for which the Potency is 1.47 µM (active). The value for `CCCC(=O)Nc1cc2nn(-c3ccccc3)nc2cc1C` was 0.369 µM (active); that for `CSc1nc2ccc(NC(=O)c3c(F)cccc3F)cc2s1` was 7.36 µM (active).

Regarding `COc1ccc(C2=NN(C(=O)c3ccccc3C(=O)O)C(c3ccccc3O)C2)cc1` (configuration not stated), the Potency was 5.85 µM (active). In the case of `O=C(NNc1nc2cc3c(cc2s1)OCCO3)c1ccccc1` it was 14.7 µM (active); in that of `CCc1ccc2oc(C(=O)Nc3nonc3CC)c(C)c2c1`, 2.93 µM (active); in that of `O=C(/C=C/c1cccs1)c1ccc(NC(=O)c2ccccc2F)cc1`, 13.1 µM (active). The value for `C/C(=N\NC(=O)c1sccc1C)c1cccnc1` was 4.14 µM (active); that for `O=C(Nc1cccc(Cl)c1)OCc1ccccn1` was 6.56 µM (active). For the compound `Cc1ccc(C(=O)NCCc2c[nH]c3ccccc23)s1`, the Potency was 5.21 µM (active). In the case of `Cc1nc(NC(=O)/C=C/c2ccccc2)sc1C(=O)N(C)C`, the Potency was 13.1 µM (active). The value for `Cn1c(CNc2ccc(O)cc2)nc2ccccc21` was 16.5 µM (active); that for `CC(O)c1ccc(OCCN(C)c2ccccn2)cc1` (configuration not stated) was 16.5 µM (active); that for `O=C(O)c1cnn(-c2nc(-c3ccc(Cl)c(Cl)c3)cs2)c1C(F)(F)F` was 5.21 µM (active). The value for `O=C(CCCn1c(=O)c2cccn2c2ccccc21)NCCc1ccc(Cl)cc1` was 1.47 µM (active); that for `CCCCNC(=S)Nc1ccc(-c2nc3ccc(C)cc3s2)cc1` was 0.826 µM (active).

On to `Cc1ccc(NC(=O)C2Cc3ccccc3O/C2=N\O)cc1C` (configuration not stated), for which the Potency is 14.7 µM (active). As for `N/C(=N\OC(=O)Cc1ccccc1)c1ccccc1Cl`, the Potency is 5.85 µM (active). The value for `N/C(=N\OC(=O)Cc1ccc(Cl)cc1)c1ccccn1` was 13.1 µM (active).

For `O=C(Nc1ccc([N+](=O)[O-])cc1)c1ccccc1F`, the Potency is 4.14 µM (active). The value for `Cc1ccsc1C(=O)NCCc1c[nH]c2ccccc12` was 14.7 µM (active); that for `N/C(=N\OC(=O)c1ccc(Cl)cc1)c1cccnc1` was 2.61 µM (active); that for `CCCc1cc(C(=O)Nc2cc(C)ccc2O)no1` was 3.69 µM (active). For `COc1c(O)cc2oc(-c3ccc(O)c(O)c3)cc(=O)c2c1O`, the Potency is 5.21 µM (active).

As to `CN(C)/C=N/c1nc2ccc3c(c2s1)CCCC3`, the Potency is 2.33 µM (active). The value for `CCc1ccc(C(=O)N/N=C(\C)c2ccncc2)s1` was 20.7 µM (active).

Consider `COc1ccc(Cn2c(C3CC3)nc3ccc(NC(=O)C4CC4)cc3c2=O)cc1`, for which the Potency is 1.47 µM (active). For `CC(C)C1COC(c2cccc3ccccc23)=N1` (configuration not stated), the Potency was 6.56 µM (active). For the compound `CNc1nc(N2CCc3ccccc32)ncc1F`, the Potency is 1.85 µM (active). The value for `Clc1ccc2nc(N3CCCCC3)sc2c1` was 2.07 µM (active); that for `NS(=O)(=O)c1ccc2nc(NC(=O)Nc3ccccc3F)sc2c1` was 0.329 µM (active). For `CCc1c(C)sc(NC(=O)c2ccco2)c1C#N`, the Potency is 11.7 µM (active). `Cc1cc(SCCOc2ccccc2)nc(N)n1`: the Potency is 16.5 µM (active). The value for `COc1ccccc1Oc1ncnc2c1cnn2-c1ccccc1` was 5.85 µM (active). For `COc1ccc(C(=O)N/N=C(/C)c2ccc(N3CCCCC3)cc2)cc1`, the Potency was 8.26 µM (active).

As to `Cc1cc(C(=O)Nc2nc3ccc(Cl)cc3s2)nn1C`, the Potency is 0.927 µM (active).

For `CCC(=O)NC(=S)Nc1ccc(-c2nc3ccccc3s2)cc1`, the Potency is 0.293 µM (active). On to `COc1cccc(C(=O)Nc2ccc3c(C)cc(=O)oc3c2)c1`, for which the Potency was 0.329 µM (active). The value for `Cc1nc2scc(-c3ccccc3)c2c(=O)n1N=C1C=CC(=O)C=C1` was 10.4 µM (active). In the case of `c1ccc(NCC2OCc3ccccc3CO2)cc1` it was 4.65 µM (active); in that of `Nc1nnnn1/N=C/c1ccc(N2CCCCC2)c([N+](=O)[O-])c1`, 16.5 µM (active); in that of `Cc1ccc(Oc2ncnc3sccc23)cc1`, 14.7 µM (active). In the case of `Cc1cc(OCc2cn3cccnc3n2)ccc1Cl` it was 7.36 µM (active); in that of `Nc1cc(N)nc(SCCOc2ccccc2F)n1`, 14.7 µM (active); in that of `CCN(CC)S(=O)(=O)c1nnc(NC(=O)COc2ccc(Cl)cc2)s1`, 0.521 µM (active).

Regarding `Cc1nc2cc(Cl)c(Cl)cc2nc1C`, the Potency was 16.5 µM (active). Turning to `Cc1ccc(NC(=O)OCc2cccs2)cc1`, the Potency is 1.31 µM (active).

As for `CSc1ncccc1C(=O)OCC(=O)c1cc(C)n(CC2CCCO2)c1C` (configuration not stated), the Potency was 0.464 µM (active).

`Cc1ccc(C(=O)Cn2nnc3ccccc32)cc1`: the Potency is 2.33 µM (active).

The record behind these values is PubChem BioAssay AID2289 (National Center for Advancing Translational Sciences (NCATS), 2010).
